# An excerpt weighted towards active compounds, which were near 2.2% of everything screened.
# VACV mCherry inh: inhibitors of vaccinia virus infection (mCherry reporter signal); 0.63% of 310,000 active; AID 720579; Potency, µM (top dose mostly 36.5 µM), for inactives: at the highest dose activity change, negative = inhibition, most hits filed as inhibitors; Vaccinia virus mCherry reporter infection, fluorescence; calls by dose curve; tested in A549 cells; also: nearly all actives have a fitted effect of over 35% in size
# FMDV inh: antivirals against foot and mouth disease virus; FMDV antiviral cell-based qHTS; Potency, µM (titrated, usually from 57.9 µM), for inactives: at the highest dose activity change, negative = inhibition, most hits filed as inhibitors; 1.2% of 410,000 active; AID 1159524; calls by dose curve; tested in HEK293T cells; also: read-out not given here; nearly all actives have a fitted effect of over 45% in size
# Giardia FBPA inh: blocks Giardia fructose-bisphosphate aldolase activity; purified Giardia FBPA; Potency, µM (titrated, usually from 59.6 µM), for inactives: at the highest dose activity, negative = inhibition, most hits filed as inhibitors; AID 2451; 0.71% of 290,000 active; A8B2U2; active = well fitted inhibition curve with a large enough effect; inconclusive = small, poorly fitted or top-dose-only effect, or effect the other way; also: nearly all actives have a fitted effect of over 55% in size
# Target sequence (A8B2U2 whole entry, looked up): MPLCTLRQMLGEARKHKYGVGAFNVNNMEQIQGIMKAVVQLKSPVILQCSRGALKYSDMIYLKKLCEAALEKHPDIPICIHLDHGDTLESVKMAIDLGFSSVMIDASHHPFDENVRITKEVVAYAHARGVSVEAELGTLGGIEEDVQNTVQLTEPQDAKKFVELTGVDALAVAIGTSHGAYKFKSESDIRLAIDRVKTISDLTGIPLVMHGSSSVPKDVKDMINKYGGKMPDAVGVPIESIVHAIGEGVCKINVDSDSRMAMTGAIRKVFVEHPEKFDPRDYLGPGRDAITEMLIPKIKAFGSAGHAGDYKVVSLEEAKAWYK
#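 Giardia FBPA (40 nM reagent) was preincubated 10 min at RT with compound (up to 57.5 uM final), then substrate plus GAPDH/TPI/NAD/arsenate coupling system with diaphorase/resazurin was added; resorufin fluorescence (525/598 nm) was read after 20 min.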
# Vaccinia Venus: inhibitors of vaccinia virus (Venus reporter) | Vaccinia virus Venus reporter expression, fluorescence | Potency, µM (titrated, usually from 36.5 µM), inactives show at the top dose activity change, negative = inhibition, actives largely listed as inhibitors | 0.46% of 330,000 active | AID 720580; calls by dose curve; tested in A549 cells; also: nearly all actives have a fitted effect of over 30% in size
# * marks the source's active call; other numbers are inactive results; i = inactive; ? = inconclusive; · = not tested or not shown; ! = not active in a repeat; [ ] = another dose, or the depositor's remark. % is scaled to controls: 0 for no effect and ±100 for the full control effect; potency is read from the fitted curve at half-maximal effect.
SMILES,VACV mCherry inh,FMDV inh,Giardia FBPA inh,Vaccinia Venus
CCN1C(=O)C(=Cc2cccc(OC)c2Oc2ccc([N+](=O)[O-])cc2[N+](=O)[O-])SC1=S,?,12.6µM*,-5.3%,-25.0%
CN(C)c1ccc(C(C(=O)NCC2CCCO2)N(C(=O)c2snc(C(N)=O)c2N)c2ccccc2)cc1 (configuration not stated),-11.3%,-13.6%,·,5.5%
O=C(CCNS(=O)(=O)c1ccc2c(c1)CCN2C(=O)C1CC1)N1CCN(c2ccc(F)cc2)CC1,-18.1%,-27.9%,·,-12.8%
COc1ccc(C[C@@H]2NC[C@H](O)[C@@H]2OC(C)=O)cc1,·,·,0.7%[21.7 µM],·
COc1cc(NS(=O)(=O)c2cc(Br)cc3c2N(C(=O)C2CC2)CC3)cc(OC)c1,17.8µM*,-91.7%,·,?
O=C(CCN1CC2CCC(CC2)C1)c1cccs1,i,25.1µM*,·,-7.5%
Cc1ccc2c(C(=O)CNc3nccs3)c[nH]c2c1,-14.4%,·,·,-13.3%
CC1=C(C(=O)OCc2ccccc2)C(c2ccccc2Br)NC(=O)N1 (configuration not stated),i,28.2µM*,-15.4%,-13.7%
O=C(CSc1c2c(nc3ccc(Cl)cc13)CCCC2)N1CCN(C(=O)c2ccco2)CC1,·,25.1µM*,·,·
CCOc1ccc2[nH]c(=O)c(CN(Cc3nnnn3Cc3ccco3)C3CCCCC3)cc2c1,·,-22.8%,?,-17.9%
C(=Nc1ccc2ccccc2n1)c1ccccn1,-11.3%,·,·,2.1%
Nc1nc(Sc2ccc([N+](=O)[O-])c3nonc23)c2[nH]cnc2n1,?,?,·,140.8%
COc1ccc(OC)c(S(=O)(=O)Nc2ccc(-c3ccc4nncn4n3)cc2)c1,8.91µM*,74.3%,·,10µM*
O=C(NNC(=O)c1cccnc1SCc1cccc([N+](=O)[O-])c1)c1ccccn1,3.98µM*,-19.7%,16.7%,?
NC(=O)c1ccsc1NC(=O)c1ccc(S(=O)(=O)N2CCCc3ccccc32)cc1,-9.2%,35.5µM*,-10.7%,?
Cc1cc(NC(=O)CSCC(=O)Nc2cc(C(F)(F)F)ccc2N2CCOCC2)no1,·,-19.8%,·,·
Cc1ccc(C2CCN(C(=O)Nc3ccc(Cl)c(Cl)c3)C2)cc1 (configuration not stated),8.9%,27.5%,·,-9.4%
Cc1sc(N)nc1-c1ccc2c(c1)OCCO2,·,50.3%,-23.0%,·
C(=C\c1ccnc2ccccc12)/c1ccc(N(Cc2ccccc2)Cc2ccccc2)cc1,-13.1%,·,·,9.9%
C[C@@H]1O[C@H](O[C@@H]2CC[C@@]3(C=O)[C@H]4CC[C@@]5(C)[C@@H](C6=CC(=O)OC6)CC[C@@]5(O)[C@@H]4CC[C@]3(O)C2)C[C@H](O)[C@@H]1O,·,·,7.3%[21.7 µM],·
CC(C)(C)OC(=O)COc1cc(OCC(=O)OC(C)(C)C)c2c(=O)cc(-c3ccccc3)oc2c1,?,?,10.3%,11.2µM*
OCCCNc1cc(-c2ccnc(Nc3cccc(Cl)c3)n2)ccn1,?,?,-3.8%,1µM*
CCc1ccc(N2C=C(C(=O)OC)C(c3cccc4ccccc34)C(C#N)=C2N)cc1 (configuration not stated),6.31µM*,46.6%,·,-8.1%
CN1CCc2cc(Cl)c(O)cc2[C@@H](c2ccccc2)C1,-13.5%,1.26µM*!,0.6%,-13.2%
CN1CC2(Cc3c1ccc1ccccc31)C(=O)OC(C)(C)OC2=O,3.98µM*,?,-21.8%,6.31µM*
SMILES,VACV mCherry inh,FMDV inh,Giardia FBPA inh,Vaccinia Venus
CC(=O)OC1CC(OC2C(O)CC(OC3C(O)CC(OC4CCC5(C)C(CCC6C5CCC5(C)C(C7=CC(=O)OC7)C(O)CC65O)C4)OC3C)OC2C)OC(C)C1OC1OC(CO)C(O)C(O)C1O (configuration not stated),0.282µM*,?,·,0.282µM*
COc1ccc(CCNc2ncnc3nc[nH]c23)cc1,?,·,·,-29.0%
N#Cc1cccc(NC(=O)CNc2cccc(S(=O)(=O)N3CCCCC3)c2)c1,-14.0%,35.5µM*,·,-7.2%
CCOC(=O)[C@]12Cc3cc(OC)ccc3[C@H]1N(Cc1ccccc1)C(=O)c1cc(OC)ccc12,-10.2%,-14.9%,·,-6.6%
COc1ccc(C(=O)N2CCN(C3CCN(Cc4ccccc4)CC3)CC2)cc1OC,-6.6%,3.3%,?,-1.7%
Cc1ccc(-n2[nH]c(C)c(/C=N/Nc3ccc([N+](=O)[O-])cc3[N+](=O)[O-])c2=O)cc1C,-24.1%,10µM*,13.3%,-22.7%
Cc1ccc(-c2nc(-c3ccccn3)no2)cc1Cl,-13.3%,-83.7%,-18.5%,-14.0%
N#Cc1cccc2c1-c1ccccc1/C2=N/NC(N)=S,?,35.5µM*,?,?
O=C(Cc1ccccc1)N/N=C/c1cc(Br)cc(Cl)c1O,12.6µM*,-2.7%,9.8%,?
O=C(NCc1ccc(F)cc1)C(c1ccccc1)c1ccccc1,·,-7.3%,8.1%,·
COc1cccc(-n2c(SC)nnc2C2CCN(Cc3cccc(OC)c3O)CC2)c1,-6.6%,-17.1%,·,1.1%
CCOc1ccccc1OCCNC1CCCC1,·,-5.2%,2.4%,·
O=[N+]([O-])c1cc(S(=O)(=O)NCCN2CCOCC2)ccc1Sc1nnnn1-c1ccccc1,?,?,-20.2%,?
Cc1cccc(-n2nnnc2S(C)(=O)=O)c1,-23.9%,25.1µM*,·,-29.2%
O=C(Nc1ccccc1O)c1cc(S(=O)(=O)N2CCOCC2)c(Cl)cc1Cl,-22.7%,15.8µM*,2.9%,-25.4%
Cc1oc(C)c2c(=O)ccc3c(c12)OC(N)=C(C#N)C3c1ccc(F)cc1 (configuration not stated),8.1%,-23.2%,5.62µM*,18.6%
COc1ccc(-c2nnc3n2N=C(C)CS3)cc1,·,-2.9%,4.9%,·
Cc1c(C(=O)NCCC2=CCCCC2)oc2ccc(S(=O)(=O)N3CCOCC3)cc12,·,14.1µM*,-2.3%,·
O=C(NC1CCN(Cc2ccccc2)C1)c1cnn(-c2ncc3c(n2)-c2ccccc2CC3)c1C1CC1 (configuration not stated),-27.7%,?,·,-6.5%
Cn1c(-c2ccncc2)nc2cc(C(=O)N[C@H]3CCCCNC3=O)cc(NC(=O)C3CCC3)c21,-13.4%,-17.5%,·,-11.9%
CC1OC(OC2C(O)CC(OC3C(O)CC(OC4CCC5(C)C(CCC6C5CCC5(C)C(C7=CC(=O)OC7)C(O)CC65O)C4)OC3C)OC2C)CC(O)C1O (configuration not stated),·,?,·,0.316µM*
CN(C)c1ccc(CC(=O)N2CCCCC2c2cc(C(=O)Nc3ccccc3Cl)no2)cc1 (configuration not stated),-5.7%,35.5µM*,·,-12.3%
COc1cc(C(=O)NCc2cccnc2)ccc1OCC(=O)Nc1cccc(C(F)(F)F)c1,-24.1%,11.2µM*,·,-25.9%
Cc1ccc(NCc2ccccc2O)cc1,·,40.7%,-6.1%,·
CCCN1CNc2c(c(=O)[nH]c(=S)n2CCC)C1,i,·,·,-5.3%
COc1ccc(CCNC(=O)c2ccc(-c3ccc([N+](=O)[O-])cc3)o2)cc1OC,-1.2%,17.8µM*,-3.4%,-21.2%
Cc1cccc(NC(=O)C2CCN(S(=O)(=O)c3ccc(Cl)cc3)CC2)n1,-22.6%,?,·,-21.3%
CCOc1ccc2[nH]c(=O)c(C(c3nnnn3Cc3ccco3)N3CCN(C)CC3)cc2c1 (configuration not stated),-11.6%,-3.7%,0.889µM*,-7.1%
CC1=CC(O)C(O)C2(C)C1CC1OC(=O)C(O)C3C(C)C(O)C4(O)OCC13C42 (configuration not stated),?,-8.1%,·,7.94µM*

# Source: PubChem BioAssay (National Center for Advancing Translational Sciences (NCATS))
